SARS PLP yeast: SARS-CoV PLP inhibition in yeast; S. cerevisiae expressing SARS-CoV PLpro, growth rescue; Potency, µM (doses to about 32.9 µM), inactives show top-dose activity, positive = growth rescue, usual class: activators; 330,000 compounds, 0.19% hits; calls by dose curve; note: potency is the fitted concentration of half-maximal effect; 0% is about no effect; nearly all actives have a fitted effect of over 55% in size
AMA1 RON2 block: AMA1-RON2 (P. falciparum) interaction inhibition; AlphaScreen AMA1-biotinylated RON2 peptide binding; Potency, µM (top dose mostly 58.2 µM), inactives show top-dose activity change, negative = inhibition, hits mostly inhibitors; 360,000 compounds, 0.2% hits;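 note: potency is the fitted concentration of half-maximal effect; 0% = vehicle wells and -100% = peptide control; nearly all actives have a fitted effect of over 45% in size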
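AMA1 (3D7) with his tag at 25 nM final met compounds first, then biotinylated RON2 peptide at 25 nM; detection used donor plus acceptor beads, 10 µg/mL apiece, read by AlphaScreen after 30 min at room temperature.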
Cycloheximide cs: counter-screen for Shiga toxin inhibitors: cycloheximide protein synthesis inhibition. 300,000 compounds, 12% hits. AID 2314. max response, %. cell reporter, cycloheximide protein synthesis inhibition counterscreen; in the data active = max response mostly above about 13%, no sharp cut-off; inactive = mostly below about 14%; note: read at 38.3 µM for the half of the compounds with a filed dose; 0% is about no effect
Shiga inhibitor: blocks Shiga toxin action in Vero cells | Vero cells, Shiga toxin protein synthesis inhibition reporter | inhibition, % at 38.7 µM | 290,000 compounds, 9.2% hits | AID 2315; in the data active = inhibition mostly above about 28%, no sharp cut-off; inactive = mostly below about 43%; note: 0% is about no effect
Pf growth 48h: P. falciparum growth inhibition at 48 hours (one generation) | P. falciparum luciferase growth in erythrocytes, 48 h | 310,000 compounds, 5.9% hits | Potency, µM (doses to about 28.7 µM), inactives show at the highest dose activity change, negative = inhibition, most hits filed as inhibitors; note: potency is the fitted concentration of half-maximal effect; % is set by controls: 0 for no effect and ±100 for the full control effect
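Luciferase-expressing parasites in RBCs, 2% Hct / 0.1% parasitemia final; RPMI 1640 + 0.5% Albumax; 37 C, 5% CO2, one generation; luminescence read-out, lower signal = inhibition.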
Pf growth 96h: P. falciparum growth inhibition at 96 hours. Potency, µM (titrated, usually from 28.7 µM), for the others: top-dose activity change, negative = inhibition, actives largely listed as inhibitors. P. falciparum luciferase reporter growth, 96 h. AID 504834. 320,000 compounds, 6.9% hits; note: potency is the fitted concentration of half-maximal effect; % is set by controls: 0 for no effect and ±100 for the full control effect
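Readout is luminescence from an integrated firefly luciferase in P. falciparum. Red cells, 2% hematocrit and 0.05% parasitemia final, were cultured with compound through two parasite generations (96 hours) at 37 C, 5% CO2.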
* hit, by the source's call. Shown are actives, neighbours in structure and some others; about 19% of the full set was active somewhere. Unless noted, calls come from the whole dose curve; as a rule, active = well fitted curve in the direction sought with a large enough effect; inconclusive = small, poorly fitted or top-dose-only effect, or another doubt; inactive = no such curve, though single readings can be large; an effect the other way counts as inactive or inconclusive.

What do the screens show for `N=C1C(=O)NC(=O)C1c1ccccc1` (stereo unspecified)?
AMA1 RON2 block: -5%

Results for O=C(COc1ccc(/C=N/NS(=O)(=O)c2ccccc2)cc1)Nc1ccccc1 ?
SARS PLP yeast: 5%; AMA1 RON2 block: -10%; Cycloheximide cs: 21*; Shiga inhibitor: 60; Pf growth 48h: 45%; Pf growth 96h: inconclusive

What do the screens show for `O=C(OCC(=O)N1CCc2ccccc21)C1=COCCO1`?
SARS PLP yeast: -3%; AMA1 RON2 block: 0%; Cycloheximide cs: 37*; Shiga inhibitor: 56*; Pf growth 48h: 65%; Pf growth 96h: inconclusive

How did Cc1cccc(-n2c(=O)c3ccccc3n3c(=S)[nH]nc23)c1C do in these assays?
SARS PLP yeast: -1%; AMA1 RON2 block: 6%; Cycloheximide cs: -8; Shiga inhibitor: 11; Pf growth 48h: -1%; Pf growth 96h: 15%

Results for Cc1ccc(-c2cc(C(F)F)n3ncc(C(=O)N4CCCc5ccccc54)c3n2)cc1 ?
SARS PLP yeast: 2%; AMA1 RON2 block: 4%; Cycloheximide cs: -1; Shiga inhibitor: -1; Pf growth 48h: inconclusive; Pf growth 96h: 94%

Results for O=C(CSc1ncccn1)N1CCN(S(=O)(=O)c2ccccc2)CC1 ?
SARS PLP yeast: 1%; AMA1 RON2 block: 2%; Cycloheximide cs: -5; Shiga inhibitor: -8; Pf growth 48h: -9%; Pf growth 96h: -3%

Results for C=CCNS(=O)(=O)NC(=O)C1=C(N2CCCC2)COC1=O ?
SARS PLP yeast: 5%; AMA1 RON2 block: 1%

Results for CC(=O)C1C(=O)c2c(cccc2[N+](=O)[O-])C1=Nc1ccccc1C (stereo unspecified) ?
SARS PLP yeast: 1%; Cycloheximide cs: 15; Shiga inhibitor: 26; Pf growth 96h: 0.0037µM*

What do the screens show for `Cc1ccc2[nH]c(=O)c(C(c3nnnn3C3CCCC3)N3CCCc4ccccc43)cc2c1` (stereo unspecified)?
SARS PLP yeast: 12%; AMA1 RON2 block: -9%; Cycloheximide cs: 7; Shiga inhibitor: 11; Pf growth 48h: inconclusive; Pf growth 96h: 16%

Results for COc1ccc(C(=O)Nc2ccc(NC(=O)Cc3ccccc3)cn2)cc1 ?
SARS PLP yeast: -2%; AMA1 RON2 block: 12%; Cycloheximide cs: 20*; Shiga inhibitor: 31; Pf growth 48h: -3%; Pf growth 96h: inconclusive

What do the screens show for `CSc1ccc(/C=C/C(=O)Nc2ccccc2)cc1`?
SARS PLP yeast: -10%; AMA1 RON2 block: -9%; Cycloheximide cs: 8; Shiga inhibitor: 16; Pf growth 48h: 127%; Pf growth 96h: -105%

Results for O=[N+]([O-])c1ccc(-c2csc(N3CCc4ccccc4C3)n2)cc1 ?
SARS PLP yeast: -2%; AMA1 RON2 block: -11%; Cycloheximide cs: -2; Shiga inhibitor: -6; Pf growth 48h: 0%; Pf growth 96h: 7%

How did O=C(Nc1ccc(N2CCN(Cc3ccccc3F)CC2)cc1)c1ccccc1[N+](=O)[O-] do in these assays?
SARS PLP yeast: 0%; AMA1 RON2 block: -10%; Cycloheximide cs: 0; Shiga inhibitor: -10; Pf growth 48h: -26%; Pf growth 96h: 191%

Results for Cc1cc(C(=O)CSc2nnc(-c3ccccc3)o2)c(C)n1CC1COc2ccccc2O1 (stereo unspecified) ?
SARS PLP yeast: 6%; AMA1 RON2 block: -4%; Cycloheximide cs: 9; Shiga inhibitor: 39*; Pf growth 48h: inconclusive; Pf growth 96h: 3.3µM*

What do the screens show for `OC(CNCc1ccccc1)(c1ccccc1)c1ccccc1`?
SARS PLP yeast: -1%; AMA1 RON2 block: -1%; Cycloheximide cs: 7; Shiga inhibitor: 8; Pf growth 48h: 13µM*; Pf growth 96h: 8.3µM*

Results for Cc1ccccc1Nc1c(-c2ccccn2)nc2ccccn12 ?
SARS PLP yeast: -25%; AMA1 RON2 block: -79%; Cycloheximide cs: -4; Shiga inhibitor: -7; Pf growth 48h: 2.6µM*; Pf growth 96h: -17%

Results for COC(=O)c1ccc2c(=O)n(CCN3CCOCC3)c(SCC(=O)NCc3ccccc3)nc2c1 ?
SARS PLP yeast: 2%; AMA1 RON2 block: -2%; Cycloheximide cs: -6; Shiga inhibitor: -5; Pf growth 48h: inconclusive; Pf growth 96h: inconclusive

Results for Nc1c(-c2cccc(Cl)c2)cnn1-c1ccccc1 ?
SARS PLP yeast: -5%; AMA1 RON2 block: -6%; Cycloheximide cs: 45*; Shiga inhibitor: 70*; Pf growth 48h: 90%; Pf growth 96h: 102%

How did CC(=O)c1sc(NC(=O)C2CCN(c3ncnc4sc(C)c(C)c34)CC2)nc1-c1ccccc1 do in these assays?
AMA1 RON2 block: -22%; Pf growth 48h: 9.3µM*; Pf growth 96h: inconclusive

How did COc1cc(/C=N/Nc2nc3ccccc3[nH]2)cc(Br)c1OCC(=O)N(C)C do in these assays?
SARS PLP yeast: -5%; AMA1 RON2 block: 89%; Cycloheximide cs: 37*; Shiga inhibitor: 139*; Pf growth 48h: 0.47µM*; Pf growth 96h: 0.47µM*

How did COc1cccc(Nc2nc(Nc3ccc(Cl)c(C(=O)O)c3)nc(C)c2[N+](=O)[O-])c1 do in these assays?
SARS PLP yeast: -5%; AMA1 RON2 block: -9%; Pf growth 48h: 6%; Pf growth 96h: 79%

Results for CCCCNC(=O)c1ccc(SCC(=O)N(CC)CC)c([N+](=O)[O-])c1 ?
SARS PLP yeast: -2%; AMA1 RON2 block: 11%; Cycloheximide cs: 2; Shiga inhibitor: -2; Pf growth 48h: 9%; Pf growth 96h: 1µM*

Results for O=C(NCc1ccco1)c1ccc(COc2ccc(Cl)cc2)cc1 ?
SARS PLP yeast: 6%; AMA1 RON2 block: 1%; Cycloheximide cs: 11; Shiga inhibitor: 33; Pf growth 48h: inconclusive; Pf growth 96h: inconclusive

How did COc1ccc(C(=O)OCC(=O)Nc2sccc2C(N)=O)cc1[N+](=O)[O-] do in these assays?
SARS PLP yeast: -1%; AMA1 RON2 block: 0%; Pf growth 48h: 7%; Pf growth 96h: -29%

Results for NC1=NC(S)C2N=CN=C2N1 (stereo unspecified) ?
Pf growth 48h: inconclusive; Pf growth 96h: 7.6µM*

What do the screens show for `Cc1cc(C)nc(CCNC(=O)C2CCC(=O)N(Cc3ccccc3F)C2)n1` (stereo unspecified)?
SARS PLP yeast: -3%; AMA1 RON2 block: 2%; Cycloheximide cs: 10; Shiga inhibitor: 17; Pf growth 48h: 23%; Pf growth 96h: 62%
